Compounds with a hit are over-represented: about 3.1% of the library has one in this group of screens.
CSC inhib: blocks cancer stem cells | hit rate 1.1% among 300,000 | cancer stem cell-like cells viability, luminescence | inhibition, % at 7.5 µM; in the data active means inhibition above about 75%; inconclusive means no clear call, values can overlap the other calls; tested in HMLE shEcad cells
PP5 inh: PP5 (human) phosphatase inhibition | P53041 | hit rate 0.18% among 320,000 | inhibition, % at 6.7 µM | purified PP5c, OMFP substrate fluorescence;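 active means inhibition above the campaign's mean inhibition across all tested compounds plus 3 SD, cut at about 9.5% in these data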;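 further: 0% = DMSO only and 100% = 100 µM cantharidin control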
Target sequence (P53041 whole entry, looked up): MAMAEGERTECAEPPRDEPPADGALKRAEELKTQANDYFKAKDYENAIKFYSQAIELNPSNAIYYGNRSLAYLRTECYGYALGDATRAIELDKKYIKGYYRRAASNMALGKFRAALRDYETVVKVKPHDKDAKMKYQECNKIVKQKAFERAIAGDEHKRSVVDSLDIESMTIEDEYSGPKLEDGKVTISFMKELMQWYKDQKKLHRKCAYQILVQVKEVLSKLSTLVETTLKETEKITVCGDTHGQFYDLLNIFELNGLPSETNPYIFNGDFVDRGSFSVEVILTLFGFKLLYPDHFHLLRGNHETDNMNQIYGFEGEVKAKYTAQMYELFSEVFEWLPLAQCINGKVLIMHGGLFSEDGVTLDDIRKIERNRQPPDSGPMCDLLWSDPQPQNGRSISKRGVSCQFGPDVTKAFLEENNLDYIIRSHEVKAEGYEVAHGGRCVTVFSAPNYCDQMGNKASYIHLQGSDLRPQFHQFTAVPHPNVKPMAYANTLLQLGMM
PP1 counter: counter-screen for PP5 inhibitors: inhibitors of human PP1-alpha; purified PP1alpha, OMFP fluorescence; inhibition, % at 6.7 µM; hit rate 0.9% among 320,000;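 active means inhibition above the mean inhibition of all tested compounds plus 3 SD, computed separately for each screening campaign, cut at about 15% in these data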
SKKanGAS inh: SKKanGAS growth inhibition; S. pyogenes SKKanGAS, kanamycin growth, BacTiter-Glo, 6 h; hit rate 1.3% among 300,000; inhibition, % at 7.5 µM;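 active means mean replicate score, as percent of positive control median, at least 50; inconclusive means mean below 50 but one replicate at or above 50; inactive means mean and every replicate below 50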;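 further: strain carries kanamycin resistance gene driven by streptokinase promoter and grows in 40 µg/ml kanamycin; loss of luminescence reflects streptokinase promoter inhibition or plain growth inhibition; 0% = median of DMSO wells and 100% = positive control at its reference dose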
Beta cell apopt: beta cell apoptosis inhibition; INS-1E cytokine-induced death, ATP luminescence, 48 h; percent of positive-control rescue, neutral wells zero; protection from apoptosis, % (test concentration not listed); hit rate 0.8% among 300,000;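 active means Every replicate reaches about 75%, or at least half do and their mean reaches it too, limit read from the data; inconclusive means At least half of replicates reach the limit but their mean does not; inactive means Under half of replicates reach the limit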;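 further: 0% = cytokine-treated negative control wells and 100% = positive control rescue; higher means more ATP so stronger rescue from cytokine killing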
Active calls of the source: *; ? = inconclusive; / = no result shown.

SMILES | CSC inhib | PP5 inh | PP1 counter | SKKanGAS inh | Beta cell apopt
C=CCSc1nc(-c2ccc(OC)cc2)c(C#N)c(=O)n1CC=C | / | / | / | 8 | /
COc1ccc(OCCC(=O)NCCN2CCOCC2)cc1 | 13 | 1 | -2 | -5 | 2
CC(C)Nc1nc(NC(C)C)nc(N(C)N)n1 | -4 | 1 | -1 | 56* | -4
Cc1cccc(NC(=O)/C=C/c2ccc([N+](=O)[O-])s2)c1 | 107* | 1 | 3 | 11 | 99*
NC(=O)CC(NC(=O)c1ccccc1)c1ccc(N2CCN(c3ccccn3)CC2)c([N+](=O)[O-])c1 (stereo not given) | 12 | -1 | 0 | 2 | -5
CCOc1cccc(/C=N/NC(=O)c2ccc3c(c2)OCCO3)c1O | 28 | -1 | 2 | 95* | 92*
COc1ccc(C(C[N+](=O)[O-])C2(c3ccc(OC)c(OC)c3)C(=O)c3ccccc3C2=O)cc1 (stereo not given) | 89* | 3 | -4 | 22 | -2
S=c1nc[nH]c2nc[nH]c12 | 84* | 1 | 0 | -5 | -2
CCOC(=O)c1nc(-c2ccccc2)sc1C(C)=O | -12 | 3 | -3 | -5 | -3
Cc1nnc(-c2ccccc2)c(=O)n1/N=C/c1c(O)ccc2ccccc12 | 12 | 2 | 0 | 70* | 88*
Cc1csc(NC(=O)c2ccc(Cl)cc2[N+](=O)[O-])n1 | 3 | 1 | -4 | 1 | -2
CN(Cc1ccc(Cl)cc1Cl)C(=O)CNC(=O)c1ccc2c(c1)OCO2 | 18 | 0 | -2 | -13 | -2
COc1cc(OC)cc(C(=O)NC(=S)NNC(=O)[C@H]2C[C@@H]2c2ccccc2)c1 | 26 | 2 | -2 | 105* | 4
COc1ccc(-c2cc3nc(-c4ccccc4)cc(N4CCCC(O)C4)n3n2)cc1 (stereo not given) | 94* | 0 | -3 | 54* | 18
CC1CN(c2ncc(/C=N/NC(=O)c3ccccc3O)s2)CC(C)O1 (stereo not given) | -2 | 2 | -3 | -2 | -2
FC(F)(F)c1nc(N2CCN(c3ccccc3)CC2)nc2c1CCCCC2 | 65 | 0 | -1 | 68* | 16
CC(C)N=c1cc2n(-c3ccc(Cl)cc3)c3ccccc3nc-2cc1Nc1ccc(Cl)cc1 | 104* | 5 | 4 | 98* | 114*
CCOC(=O)c1[nH]ncc1CN1CCCC(C(=O)c2ccc(C(C)(C)C)cc2)C1 (stereo not given) | -1 | 1 | 3 | -21 | -3
COc1cccc(C(=O)Nc2nc(-c3ccccc3)c(-c3ccccc3)o2)c1 | 20 | 0 | 0 | 92* | 1
COC(=O)C(Nc1ccccc1Cl)(c1cc(C)c(O)c(C)c1)C(F)(F)F (stereo not given) | 3 | 3 | 4 | 88* | 9
O=C(CCCN1C(=O)C(c2ccccc2)Oc2cccnc21)Nc1cccc(F)c1 (stereo not given) | -1 | 4 | -1 | 2 | 1
CCCC1(C)NC(=O)c2ccccc2O1 (stereo not given) | -2 | 1 | 6 | 2 | -7
COc1cc(C2c3cc4c(cc3C(OC3OC5COC(c6cccs6)OC5C(O)C3O)C3COC(=O)C23)OCO4)cc(OC)c1O (stereo not given) | 101* | 1 | 1 | 42 | 94*
COc1ccc(CCNC(=O)CN(c2cccc([N+](=O)[O-])c2)S(C)(=O)=O)cc1OC | 1 | -3 | -3 | -5 | -2
CCCCCCN=C1CC(C)(C)CC(=O)/C1=C(/O)CCC | -16 | 2 | -1 | 0 | 0
SMILES | CSC inhib | PP5 inh | PP1 counter | SKKanGAS inh | Beta cell apopt
Cc1ccc(C)c(NC(=O)CN(C)C(=O)CC2OC(=O)c3ccccc32)c1 (stereo not given) | 4 | / | / | / | 0
CCOC(=O)c1ccc(NC(=O)C(C)N2C(=O)c3ccccc3C2=O)cc1 (stereo not given) | -24 | 2 | -1 | -5 | 3
CCOC(=O)c1c(C)[nH]c(C)c1C(=O)CSc1nc2ccccc2c(=O)n1-c1ccc(CC)cc1 | 17 | 4 | -1 | 14 | 110*
OCC[C@H]1C[C@@H](O)[C@H](O)[C@@]2(CCc3ccccc3O2)O1 | -15 | 2 | -2 | / | 4
O=C(Nc1ccc(F)cc1)Nc1nnc(Cc2ccccc2)s1 | 35 | 0 | 17* | -2 | 4
CCOC(=O)c1sc(SCc2ccccc2)c2c1CC(C)(C)CC2=O | 46 | 1 | -1 | 1 | 7
O=c1cc(C(F)(F)F)[nH]c2c(OC(F)(F)F)cccc12 | 79* | -2 | -2 | 11 | 6
CCOc1cc(-c2nnc(NC(=O)C3=COCCO3)o2)cc(OCC)c1OCC | -4 | 1 | 7 | -4 | -1
CN1CCN(Cc2cc(COCc3ccccc3)c3cccnc3c2O)CC1 | 1 | -1 | 22* | 3 | -2
CCOc1ccc(/C=C2/Sc3ccc(C(=O)N4CCN(C(=O)c5ccco5)CC4)cc3N(C)C2=O)cc1OC | 25 | 2 | 0 | 67* | 8
Cc1ccc(-c2nn(Cc3ccccc3)cc2/C=C/C(=O)O)cc1 | / | 3 | 4 | 3 | 6
O=C(Nn1c(Cc2ccccc2)nc2ccccc2c1=O)c1c(O)c2cccc3c2n(c1=O)CCC3 | 18 | 0 | 2 | 71* | -8
Cc1cccc(NC(=O)c2nc[nH]c2C(=O)N[C@@H](C)c2ccccc2)c1 | 78* | 4 | 1 | / | 9
O=C(Cn1cc(C(=O)COc2ccccc2)c2ccccc21)NCc1ccco1 | -13 | -1 | 17* | 5 | -1
O=c1c(Cl)c(Cl)cnn1Cc1ccc(F)cc1 | -23 | 2 | -3 | 2 | 112*
CC1CCc2c(sc3nc(CN4CCOCC4)nc(Sc4ccccc4)c23)C1 (stereo not given) | 84* | 3 | 6 | 30 | -10
Cn1cccc1/C=N\NC(=O)c1cncc(Br)c1 | -12 | -1 | -1 | 20 | -5
CCCCCCC(=O)N1CCC(c2nc3c(nnn3Cc3ccccc3Cl)c(=O)[nH]2)CC1 | 13 | 3 | 11 | 12 | 16
OC(COCC(F)(F)C(F)(F)C(F)(F)C(F)F)Cn1c2ccccc2c2ccccc21 (stereo not given) | 103* | 7 | -7 | 11 | 3
CC(C)C1Nc2c(O)cc(Cl)c([N+](=O)[O-])c2C2C=CCC21 (stereo not given) | / | / | / | 79* | /
CNCCNC[C@H](Cc1cccc2ccccc12)NCCc1ccccc1 | 12 | / | / | / | 6
O=C(Nc1ccc(F)cc1)c1nc2c(nnn2Cc2cccc3ccccc23)c(=O)[nH]1 | 17 | 0 | 12 | 62* | 5
CCN1/C(=C/c2cccc[n+]2C)Sc2ccc(OC)cc21 | 34 | 1 | -1 | 2 | 105*
Cc1cc(NS(=O)(=O)c2ccc(NC(=S)NC(=O)/C=C/c3ccccc3)cc2)no1 | 8 | -1 | 2 | 13 | -3

Screens from PubChem.
